{
  "source": "the supplement of paper PMC11060735",
  "note": "Whole data set: some 1,800 compounds, median “GFP- (p16Ink4a-) cell count relative to negative-control wells” near 0.99, cut for the lowest 2% near 0.5. Shown is part of a subset that was picked to be rich in the lowest values.",
  "data": [
    {"system": "mouse p16Ink4a+/- lung fibroblasts (INKBRITE, bleomycin-injured)", "assay": "GFP- (p16Ink4a-) cell count relative to negative-control wells (fold of vehicle); higher = more p16Ink4a- cells surviving", "conditions": "1 µM; 3 days", "values": [
      {"smiles": "Cn1cc(-c2ccc3nnc(Sc4ccc5ncccc5c4)n3n2)cn1", "GFP-": 0.95},
      {"smiles": "COC(=O)C1=C(C#N)N=C(C)/C(=C(\\O)OC(C)C)C1c1cccc([N+](=O)[O-])c1", "note": "(stereo not drawn) [Nilvadipine]", "GFP-": 0.683},
      {"smiles": "C#Cc1cccc(Nc2ncnc3cc(OCCOC)c(OCCOC)cc23)c1", "note": "[Erlotinib]", "GFP-": 0.287},
      {"smiles": "O=c1cc(N2CCOCC2)oc2c1ccc1ccccc12", "GFP-": 1.03},
      {"smiles": "CC1(C)CCC2=C(O1)c1ccccc1C(=O)C2=O", "note": "[beta-Lapachone]", "GFP-": 1.08},
      {"smiles": "COC(=O)Nc1nc2cc(C(=O)c3ccc(F)cc3)ccc2[nH]1", "note": "[Flubendazole]", "GFP-": 0.933},
      {"smiles": "C[C@H]1C[C@@H]2[C@H]([C@@H](O)C[C@@]3(C)[C@H]2CC[C@]3(O)C(=O)CO)[C@@]2(C)C=CC(=O)C=C12", "note": "[Methylprednisolone]", "GFP-": 0.847},
      {"smiles": "Nc1nc(N)c(N=O)c(OCC2CCCCC2)n1", "GFP-": 1.07},
      {"smiles": "O=C1CCC[C@@H]2[C@H]3CCC[N+]4([O-])CCC[C@@H](CN12)[C@@H]34", "note": "(some centres undefined) [Oxymatrine]", "GFP-": 1.08},
      {"smiles": "C=CC(=O)Nc1cccc(Oc2nc(Nc3ccc(N4CCN(C)CC4)cc3)ncc2Cl)c1", "GFP-": 0.844},
      {"smiles": "N#Cc1ccc2[nH]cc(CCCCN3CCN(c4ccc5oc(C(N)=O)cc5c4)CC3)c2c1", "note": "[Vilazodone]", "GFP-": 1.07},
      {"smiles": "CC(C)C[C@H](NC(=O)[C@H](CCc1ccccc1)NC(=O)CN1CCOCC1)C(=O)N[C@@H](Cc1ccccc1)C(=O)N[C@@H](CC(C)C)C(=O)[C@@]1(C)CO1", "note": "[Carfilzomib]", "GFP-": 0.433},
      {"smiles": "CC1CCN(CC[C@H]2CCCN2S(=O)(=O)c2cccc(O)c2)CC1", "GFP-": 0.862},
      {"smiles": "Nc1ccc(S(=O)(=O)Nc2ccccn2)cc1", "note": "[Sulfapyridine]", "GFP-": 0.965},
      {"smiles": "O=C1c2c(O)ccc(O)c2C(=O)c2c(NCCNCCO)ccc(NCCNCCO)c21", "note": "[Mitoxantrone]", "GFP-": 0.503},
      {"smiles": "O=C(O)CCc1ccc(NCc2cccc(Oc3ccccc3)c2)cc1", "GFP-": 0.98},
      {"smiles": "CC[C@]1(O)C[C@@H]2CN(CCc3c([nH]c4ccccc34)[C@@](C(=O)OC)(c3cc4c(cc3OC)N(C=O)[C@@H]3C45CCN4CC=C[C@](CC)([C@H]45)[C@@H](OC(C)=O)[C@]3(O)C(=O)OC)C2)C1", "note": "(stereo partly drawn) [Vincristine]", "GFP-": 0.699},
      {"smiles": "CC(C)C[C@H](NC(=O)CNC(=O)c1cc(Cl)ccc1Cl)B(O)O", "note": "[Ixazomib]", "GFP-": 0.394},
      {"smiles": "Cc1nc(NC(=O)N2CCC[C@H]2C(N)=O)sc1-c1csc(C(C)(C)C)n1", "GFP-": 1.03}
    ]}
  ]
}
